# Hit rate of the full screen: of about 16,000 compounds, about 2,600 (16%) were called active. Roughly 20% stayed inconclusive and do not appear here. Only a sample is shown. Unmarked numbers belong to inactive results. The call rests on the fitted dose curve; in most records, active means well fitted curve in the direction sought with a large enough effect; inconclusive means small, poorly fitted or top-dose-only effect, or effect the other way; inactive means no such curve, though single readings can be large or run the other way.
# Target: Cytochrome P450 2D6 (Homo sapiens) (UniProt P10635)
# Assay: Cytochrome panel assay with activity outcomes
# Details: recombinant CYP, pro-luciferin dealkylation, luminescence, p450-cyp2d6; series mostly up to 57.1 µM; activity, negative = inhibition: at the top concentration
# On the % scale 0 is the no-effect control and ±100 the full control effect.
# Cytochrome P450 2D6 (Homo sapiens), sequence (P10635 whole entry, looked up): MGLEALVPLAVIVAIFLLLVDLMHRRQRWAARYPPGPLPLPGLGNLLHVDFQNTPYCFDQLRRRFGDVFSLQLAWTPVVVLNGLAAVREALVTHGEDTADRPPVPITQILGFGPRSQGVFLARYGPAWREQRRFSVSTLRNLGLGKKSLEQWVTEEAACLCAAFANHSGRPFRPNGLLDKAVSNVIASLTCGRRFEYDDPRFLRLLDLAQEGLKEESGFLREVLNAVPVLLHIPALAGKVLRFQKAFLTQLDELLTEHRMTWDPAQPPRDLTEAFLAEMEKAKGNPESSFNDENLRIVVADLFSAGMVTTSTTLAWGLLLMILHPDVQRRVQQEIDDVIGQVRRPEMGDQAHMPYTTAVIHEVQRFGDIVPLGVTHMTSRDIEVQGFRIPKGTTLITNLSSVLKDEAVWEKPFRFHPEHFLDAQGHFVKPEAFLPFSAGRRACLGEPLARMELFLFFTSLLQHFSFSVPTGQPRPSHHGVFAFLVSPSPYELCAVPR
Compound,"activity, negative = inhibition",AC50
CCOc1ccc(C(F)(F)F)cc1NC(=O)c1ccc(OC)c([N+](=O)[O-])c1,11.2%,–
COc1cc([C@H]2c3cc4c(cc3[C@@H](O)[C@@H]3COC(=O)[C@H]23)OCO4)cc(OC)c1OC,-2.29%,–
CC(C)(C)c1nc(SCC(=O)Nc2ccc(N3CCOCC3)cc2)c2ccccc2n1,-6.23%,–
CN(CC(=O)O/N=C(\N)c1ccccn1)S(=O)(=O)c1ccccc1,0.421%,–
NC[C@@H]1O[C@H](C23CC4CC(CC(C4)C2)C3)Cc2c1ccc(O)c2O,-2.34%,–
CCNc1ncc2nc(CCc3ccccc3)c(=O)n(C3CC3)c2n1,–,0.398 µM (active)
COc1cccc(-c2cncnc2NCc2cccc(C)c2)c1,–,12.6 µM (active)
O=C(NCc1n[nH]c(=S)n1-c1ccccc1)c1ccc(S(=O)(=O)N2CCOCC2)cc1,14.4%,–
Cn1c(=O)cc(SCC(=O)NCCN2CCN(c3ccccc3F)CC2)c2cc(Cl)ccc21,–,14.1 µM (active)
CC(=O)N1CCC2(CCCN(c3ccccn3)C2)CC1,-12.1%,–
O=C(COc1ccc2ccccc2c1)NNC(=O)Cc1cccc2ccccc12,-1.19%,–
Cc1cccc(-n2c(Cn3nc(C)c([N+](=O)[O-])c3C)n[nH]c2=S)c1,3.45%,–
O=C(O)[C@H]1CCCC[C@@H]1c1c2ccc(=O)c(O)c-2oc2c(O)c(O)ccc12,-0.179% [at 11.4 µM],–
CCOC(=O)C1CCCN(C(=O)c2cc3nc(-c4ccc5c(c4)OCO5)cc(C(F)(F)F)n3n2)C1 (configuration not stated),-22.8%,–
C=CCn1cc(/C=N\NC(=O)c2cc3c(ccc4ccccc43)o2)c2ccccc21,-19.7%,–
COc1ccc(NC(=O)CCNS(=O)(=O)c2ccc3c(c2)c(=O)n(C)c(=O)n3C)cc1,1.38%,–
Cc1cc(NC(=O)C2C3C(=O)N(Cc4ccc(Cl)cc4)C(C(=O)NC(C)(C)C)C34C=CC2(C)O4)no1 (configuration not stated),4.95%,–
CSc1nnc2c(n1)OC(C)N(C(=O)c1ccccc1)c1ccccc1-2 (configuration not stated),-6.63%,–
N#CCCn1c(=O)c(-c2cc(F)cc(F)c2)nc2cnc(Nc3ccccc3)nc21,1.97%,–
CN(C)c1ncc2nc(-c3cccs3)c(=O)n(CCc3ccccc3)c2n1,-3.61%,–
O=c1c(-c2cccs2)nc2cnc(N3CCNCC3)nc2n1Cc1cccs1,0.531%,–
C=CCOc1c(Br)cc(CNc2ccc(NC(=O)C(C)C)c(OC)c2)cc1OC,-29.1%,–
Cc1ccc(S(=O)(=O)/N=C2/NC(=O)/C(=C/c3cccnc3)S2)cc1,-9.7%,–
CCN(CC)CCCNC(=O)CC1Sc2ccccc2NC1=O (configuration not stated),–,5.01 µM (active)

Compound,"activity, negative = inhibition",AC50
OC(CNCc1ccc(F)cc1)(c1ccc(F)cc1)c1ccc(F)cc1,–,0.794 µM (active)
O=C(Nc1ccccc1C(=O)Nc1ccc2c(c1)OCO2)c1ccco1,–,12.6 µM (active)
CSc1nc(Oc2ccc(F)cc2)c2ccccc2n1,-4.49%,–
c1ccc(CN2CC[C@@H](CNc3ncnc4ccccc34)C2)cc1,–,0.794 µM (active)
O=C(O)c1cccnc1SCC(=O)N1CCCCCC1,4.75%,–
Cc1ccc(S(=O)(=O)/N=C(/Nc2c(C)n(C)n(-c3ccccc3)c2=O)c2ccc(Cl)cc2)cc1,-9.19%,–
COc1ccc(-c2nn(-c3ccccc3)cc2/C=N/NC(=O)c2ccc3c(c2)OCO3)cc1,-26.4%,–
Cc1[nH]c(N)nc(=S)c1CCCNc1ccccc1,-8.46% [at 11.4 µM],–
CN(C)/C(CN1CCOCC1)=C1\N=C(c2ccccc2)OC1=O,5.8%,–
Cc1ccc(-c2cc(C(=O)NN=C3CCCC3)c3ccccc3n2)cc1,-21.4%,–
Cc1sc(N/N=C/C=C/c2ccccc2)nc1-c1ccccc1,-10.8%,–
C[N+](C)(C)CCO,1.57%,–
O=C1COc2ccccc2CN1,-0.0301%,–
Cc1ccc(C(=O)N/N=C\c2cccn2C)cn1,23.5%,–
CCCCNC(=O)C1C2C=CC3(CN(Cc4ccccc4Cl)C(=O)C13)O2 (configuration not stated),-5.2%,–
CC(=O)c1nnn(-c2nc(N)nc(N(c3ccccc3)c3ccccc3)n2)c1C,-23%,–
CCCCCCCCCCCCC/C=C\[C@@H](O)[C@@H](N)CO,–,15.8 µM (active)
COc1ccc(C(=O)Nc2cc(C(C)=O)c(/C=C/N(C)C)oc2=O)cc1,-2.29%,–
CCN(CC)S(=O)(=O)c1ccc(OC)c(NC(=O)CSc2ccccc2)c1,-21.4%,–
COc1cccc(N=Cc2c[nH][nH]c2=O)c1,-11.7%,–
Cc1nnc(SCC(=O)N2CC(=O)Nc3ccccc32)n1Cc1ccccc1,-3.02%,–
Cc1ccnc(NS(=O)(=O)c2ccc(N=[N+]=[N-])cc2)n1,10.7% [at 11.4 µM],–
O=c1onc(-c2cccs2)n1Cc1ccccc1,–,11.2 µM (active)
